The values that follow come from PubChem BioAssay (Tox21).

SMILES strings stand for the structures. Active and inactive are the calls of the source. Where a call stands in place of a potency, no number is given. Calls come from the whole dose curve; as a rule, active = well fitted activation curve with a large enough effect in the repeat runs; inconclusive = weak or mixed curves; inactive = flat fitted curve, though single readings scatter.

The nature of the experiment: A CellTox Green Cytotoxicity Assay to monitor cytotoxicity in HEK293 cells - 0 hour (AID 1224869). Note: nearly all actives have a fitted effect of over 50% in size. The note with it: CellTox Green fluorescence; series mostly up to 76.8 µM. Put shortly:
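Nonlytic real-time cytotoxicity: HEK293 + CellTox Green reagent plated, 5 h preincubation, pintool compound addition (23 nL in DMSO), 37 C for 40 h, fluorescence measured at successive time points.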
On to `Nc1nnc(-c2ccc([N+](=O)[O-])o2)o1`, for which the Potency entry is “inactive”.
As for `C=C1CCC2CC1C2(C)C` (stereo not drawn), the Potency result is “inactive”.
The value for `O=C(O)c1cccc(-c2noc(-c3ccccc3F)n2)c1` was “inactive”; that for `CC(=O)OCCN(CCOC(C)=O)c1ccc(N=Nc2ccc([N+](=O)[O-])cc2C#N)cc1` was “inactive”.
Take `O=c1[nH]c2ccc(Cl)cc2o1`: the Potency result is “inactive”.
The value for `CCc1ccccc1` was “inactive”; that for `CCC(C)COC(C)=O` (stereo not drawn) was “inactive”; that for `C=C(C)[C@@H]1CCC2=CCC[C@@H](C)[C@]2(C)C1` was “inactive”.
The value for `O=C(Cn1ccnc1[N+](=O)[O-])NCCO` was “inactive”.
The value for `C[C@]1(Cn2ccnn2)[C@H](C(=O)O)N2C(=O)C[C@H]2S1(=O)=O` was “inactive”; that for `O=C(/C=C/c1ccccc1)OCCc1ccccc1` was “inactive”.
`CCCCN1CCCC1C(=O)Nc1c(C)cc(C)cc1C` (stereo not drawn): the Potency result is “inactive”.
The result for `Cc1ccc(C(C)(C)O)cc1` reads “inactive”; that for `CCCCN(CCCC)C(C(N)=O)c1ccc(OC)cc1` (stereo not drawn), “inactive”.
The result for `CCCCN(CCN(CCCC)C(=O)N1CCOCC1)C(=O)N1CCOCC1` reads “inactive”.
The value for `CC1CC(OC(=O)C(O)c2ccccc2)CC(C)(C)N1C` (stereo not drawn) was “inactive”; that for `OCCN1CCN(CCCN2c3ccccc3Sc3ccc(Cl)cc32)CC1` was “inactive”; that for `CCCCCC[C@@H](O)C/C=C\CCCCCCCC(=O)OCC(O)CO` (stereo partly drawn) was “inactive”.
